Common to all, as to test: qHTS profiling for inhibitors of Plasmodium falciparum proliferation (AID 504749); note: nearly all actives have a fitted effect of over 60% in size
Common to all, as to conditions: P. falciparum in erythrocytes, SYBR Green DNA, 72 h; series mostly up to 28.7 µM
(In qHTS, concentration-response curves come from the screen itself.)

The test system of one experiment is CP335. The gist of the method:
(§1)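 Readout was DNA-dye fluorescence from lysed cultures, ex 485/em 535 nm. Parasitized red cells had grown 72 h with compound; data scaled between 0.29 uM artemisinin and DMSO wells and corrected using vehicle-only plates.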

The next experiment deals with DFO2036. The gist of the method:
as §1

A further experiment has as its system DIV14. The gist of the method:
as §1

A further experiment concerns DIV17. The gist of the method: as §1
In a further experiment the test system is DIV30. The method in brief: as §1
The test system of a further experiment is Dd2. The gist of the method:
as §1

Another experiment deals with ECU. The gist of the method: as §1
Another experiment concerns FAB9. The gist of the method: as §1
A further experiment concerns GB4. The gist of the method: as §1
A further experiment deals with HB3. The method in brief: as §1
A further experiment deals with ICS. The method in brief:
as §1

A further experiment has as its system JCK. The gist of the method:
as §1

A further experiment concerns N140. The method in brief:
as §1

In a further experiment the test system is P93_24. The method in brief:
as §1

The next experiment has as its system P94_40. The method in brief: as §1
A further experiment deals with PAD. The gist of the method:
as §1

Another experiment has as its system PC15. The method in brief: as §1
A further experiment relates to PC26. The method in brief:
as §1

The next experiment concerns PC49. The gist of the method:
as §1

For a further experiment, the system named is SC27B. The gist of the method: as §1

SMILES strings stand for the structures. Records with an inconclusive call do not appear. Activity calls are given as the source filed them. Calls come from the whole dose curve; as a rule, active = well fitted inhibition curve with a large enough effect; inconclusive = small, poorly fitted or top-dose-only effect; inactive = flat fitted curve, though single readings scatter.
Potency is the fitted concentration of half-maximal effect.

With `NCCS(=O)(=O)O`, the Potency result in the experiment with CP335, with DFO2036, in the experiment on DIV14, in the experiment on DIV17, in the experiment on DIV30 and in the experiment with Dd2 was “inactive” throughout. Besides, the Potency entry in the experiment on ECU, in the experiment on FAB9, in the experiment with GB4, in the experiment with HB3, in the experiment with ICS and in the experiment on JCK was “inactive” each time. Besides, the Potency result in the experiment on N140, with P93_24, in the experiment with P94_40, in the experiment on PAD, in the experiment on PC15 and in the experiment with PC26 was “inactive” each time. Besides, the Potency entry in the experiment on PC49 and in the experiment with SC27B was “inactive” throughout.
As to `Cn1cnc2c1c(=O)[nH]c(=O)n2C`, the Potency entry with CP335, in the experiment on DFO2036, with DIV14, in the experiment with DIV17, in the experiment on DIV30 and with Dd2 was “inactive” in each case. Besides, the Potency entry in the experiment on ECU, in the experiment with FAB9, in the experiment with GB4, in the experiment with HB3, with ICS and with JCK was “inactive” each time. Besides, the Potency result in the experiment with N140, with P93_24, in the experiment with P94_40, in the experiment on PAD, in the experiment with PC15 and in the experiment with PC26 was “inactive” throughout. The Potency entry in the experiment with PC49 and in the experiment on SC27B was “inactive” each time.
Take `COc1nc(C)nc(Cl)c1NC1=NCCN1`: the Potency result in the experiment on CP335, with DFO2036, in the experiment with DIV14, with DIV17, in the experiment with DIV30 and in the experiment with Dd2 was “inactive” throughout. For the same molecule, the Potency result in the experiment on ECU, in the experiment with FAB9, with GB4, in the experiment on HB3, in the experiment with ICS and in the experiment on JCK was “inactive” each time. In addition, the Potency entry in the experiment with N140, in the experiment on P94_40, in the experiment with PAD, in the experiment with PC15, with PC26 and with PC49 was “inactive” each time. Also, the Potency entry in the experiment with SC27B is “inactive”.
Take `CC(C)Cc1ccc(C(C)C(=O)O)cc1` (stereo not drawn): the Potency result in the experiment on CP335, with DFO2036, in the experiment with DIV14, with DIV17, with DIV30 and with Dd2 was “inactive” each time. For the same molecule, the Potency result in the experiment on ECU, with FAB9, with GB4, in the experiment on HB3, with ICS and with JCK was “inactive” each time. Further, the Potency result with N140, with P93_24, with P94_40, with PAD, in the experiment on PC15 and with PC26 was “inactive” each time. For the same molecule, the Potency result in the experiment with PC49 and in the experiment on SC27B was “inactive” each time.
In the case of `CC(=O)OCC(CCn1cnc2cnc(N)nc21)COC(C)=O`, the Potency result with CP335, in the experiment on DFO2036, with DIV14, in the experiment with DIV17, in the experiment with DIV30 and in the experiment with Dd2 was “inactive” each time. For the same molecule, the Potency entry in the experiment with ECU, with FAB9, in the experiment on GB4, in the experiment with HB3, with ICS and in the experiment on JCK was “inactive” in each case. Besides, the Potency result with N140, in the experiment on P93_24, in the experiment on P94_40, with PAD, in the experiment on PC15 and in the experiment with PC26 was “inactive” each time. The Potency entry in the experiment with PC49 and in the experiment with SC27B was “inactive” in each case.
With `CN(CCOc1ccc(NS(C)(=O)=O)cc1)CCc1ccc(NS(C)(=O)=O)cc1`, the Potency entry in the experiment with CP335, in the experiment with DFO2036, in the experiment on DIV14, in the experiment with DIV17, with DIV30 and in the experiment on Dd2 was “inactive” each time. In addition, the Potency entry in the experiment with ECU, with FAB9, with GB4, with HB3, in the experiment with ICS and in the experiment with JCK was “inactive” in each case. The Potency entry with N140, with P94_40, with PAD, in the experiment with PC15, in the experiment with PC26 and with PC49 was “inactive” each time. Besides, in the experiment with SC27B, the Potency entry was “inactive”.
As to `CC(C)(Oc1ccc(C2CC2(Cl)Cl)cc1)C(=O)O` (stereo not drawn), the Potency result with CP335, with DFO2036, with DIV14, with DIV17, in the experiment on DIV30 and in the experiment on Dd2 was “inactive” each time. Moreover, the Potency result with ECU, with FAB9, with GB4, in the experiment on HB3, in the experiment on ICS and in the experiment on JCK was “inactive” in each case. Moreover, the Potency result with N140, in the experiment on P93_24, in the experiment on P94_40, in the experiment on PAD, in the experiment with PC26 and in the experiment with PC49 was “inactive” each time. Also, in the experiment with SC27B, the Potency result was “inactive”.
Regarding `CC[N+](CC)(CC)CCOc1cccc(OCC[N+](CC)(CC)CC)c1OCC[N+](CC)(CC)CC`, the Potency entry in the experiment on CP335, in the experiment with DFO2036, with DIV14, in the experiment with DIV17, with DIV30 and in the experiment on Dd2 was “inactive” each time. Besides, the Potency result in the experiment on ECU, with FAB9, with GB4, in the experiment on HB3, with ICS and in the experiment on JCK was “inactive” each time. The Potency entry in the experiment with N140, in the experiment with P93_24, in the experiment with P94_40, in the experiment with PAD, in the experiment on PC15 and in the experiment on PC26 was “inactive” each time. The Potency result with PC49 and with SC27B was “inactive” in each case.
On to `O=C1c2c(O)ccc(O)c2C(=O)c2c(NCCNCCO)ccc(NCCNCCO)c21`, for which the Potency with CP335 is 2870 nM (active); in the experiment with DFO2036 it was 2510 nM (active); in the experiment on DIV14, 4550 nM (active); in the experiment on DIV17 it was 2560 nM (active); in the experiment with DIV30, 5100 nM (active); in the experiment on Dd2 it was 1580 nM (active). Further, the Potency was 2870 nM (active) in the experiment with GB4; 3160 nM (active) in the experiment on HB3; 1580 nM (active) in the experiment with ICS; 2240 nM (active) in the experiment on N140; 1780 nM (active) in the experiment with P93_24; 1580 nM (active) in the experiment on P94_40. In addition, the figures for the Potency in the experiment with PAD, in the experiment on PC26 and in the experiment with SC27B were 2000 nM (active), 6420 nM (active) and 3160 nM (active), respectively. For the same molecule, in the experiment on PC49, the Potency result was “inactive”.
Consider `CS(=O)(=O)Nc1ccc([N+](=O)[O-])cc1Oc1ccccc1`, for which the Potency entry in the experiment with CP335, in the experiment with DFO2036, in the experiment on DIV14, in the experiment with DIV17, in the experiment on DIV30 and in the experiment with Dd2 was “inactive” each time. Also, the Potency entry with ECU, in the experiment with FAB9, in the experiment with GB4, in the experiment on HB3, in the experiment on ICS and in the experiment on JCK was “inactive” throughout. Besides, the Potency result with N140, in the experiment on P93_24, in the experiment with P94_40, in the experiment on PAD, in the experiment with PC15 and in the experiment with PC26 was “inactive” in each case. The Potency entry in the experiment on PC49 and in the experiment on SC27B was “inactive” throughout.
Regarding `C[C@](N)(Cc1ccc(O)c(O)c1)C(=O)O`, the Potency result in the experiment on CP335, with DFO2036, in the experiment with DIV14, with DIV17, with DIV30 and in the experiment with Dd2 was “inactive” in each case. For the same molecule, the Potency entry in the experiment on ECU, with FAB9, with GB4, in the experiment with HB3, in the experiment with ICS and with JCK was “inactive” throughout. The Potency entry in the experiment on N140, in the experiment with P93_24, in the experiment on P94_40, in the experiment with PAD, in the experiment with PC15 and in the experiment on PC26 was “inactive” in each case. Besides, the Potency entry with PC49 and with SC27B was “inactive” in each case.
On to `COc1ccccc1OCC(O)CN1CCN(CC(=O)Nc2c(C)cccc2C)CC1` (stereo not drawn), for which the Potency entry in the experiment on CP335, with DFO2036, with DIV14, in the experiment with DIV17, in the experiment on DIV30 and in the experiment with Dd2 was “inactive” in each case. In addition, the Potency result in the experiment with ECU, in the experiment with FAB9, in the experiment on GB4, with HB3, in the experiment on ICS and in the experiment with JCK was “inactive” each time. Besides, the Potency result with N140, with P93_24, with P94_40, with PAD, in the experiment on PC15 and in the experiment on PC26 was “inactive” in each case. Further, the Potency entry in the experiment on PC49 and with SC27B was “inactive” throughout.
Regarding `CCOC(=O)C(C)(C)Oc1ccc(Cl)cc1`, the Potency result with CP335, in the experiment with DFO2036, with DIV14, with DIV17, in the experiment on DIV30 and in the experiment on Dd2 was “inactive” throughout. For the same molecule, the Potency result with ECU, in the experiment with FAB9, in the experiment on GB4, in the experiment with HB3, with ICS and in the experiment on JCK was “inactive” in each case. Moreover, the Potency entry in the experiment on N140, with P93_24, in the experiment on P94_40, in the experiment on PAD, in the experiment on PC15 and with PC26 was “inactive” in each case. For the same molecule, the Potency entry in the experiment with PC49 and with SC27B was “inactive” in each case.

The values are drawn from PubChem BioAssay (NCATS).
